About 440 (0.52%) of roughly 85,000 compounds showed an effect of 50% or more. Shown is part of a subset that was picked to be rich in strong results.
Test: In vitro enzyme assay to detect hydrolysis of chlorophenol red-beta-D-[…] directly proportional to the number of Toxoplasma stably expressing beta-galactosidase
Type: functional, organism-based, Toxoplasma gondii
Design: scale not given: in the data most compounds retested in dose-response had high values

NS(=O)(=O)c1cccnc1NC1CCc2ccccc21 (configuration not stated)
Percent Effect (50 µM): 16.24%

Oc1ccccc1CN1CCCCCC1c1cccs1 (configuration not stated)
Percent Effect (10 µM): 10.91%

Cc1nnc(SCC(=O)C(C)(C)C)[nH]1
Percent Effect (50 µM): 12.7%

Cc1ncc(CN(C)CCO)c2cc(C(=O)c3ccc(Br)cc3)oc12.Cl
Percent Effect (10 µM): 15.47%

Cc1noc(C)c1S(=O)(=O)N(C)Cc1ccoc1
Percent Effect (50 µM): -13.17%

CCC(CO)Nc1ncc(C(F)(F)F)cc1Cl (configuration not stated)
Percent Effect (50 µM): -11.03%

O=C1CCCCN1c1ccc(S(=O)(=O)NC2CC2)cc1
Percent Effect (50 µM): 98.35%

O=C(Cc1cccs1)N1CCNCC1
Percent Effect (50 µM): 1.272%

CN(CCC(N)=O)Cc1ccc(Cl)s1
Percent Effect (50 µM): -3.537%

CCc1nnc(Nc2cc(C)nc(C3CCN(c4ncccn4)C3)n2)s1 (configuration not stated)
Percent Effect (10 µM): 8.527%

Cc1ccc(C(=O)N2C[C@@H](CO)[C@H](N(C)C)C2)cc1
Percent Effect (50 µM): 0.785%

CC(C)Nc1cc(-c2c[nH]nc2C2CCN(C(=O)C3CC3)C2)ccn1 (configuration not stated)
Percent Effect (10 µM): 77.26%

O=C(NC(C1CCNCC1)[C@H]1C[C@H](O)C1)C1CC=CC1 (some centres not stated)
Percent Effect (50 µM): -3.099%

COc1ccc(CC#N)cc1S(C)(=O)=O
Percent Effect (50 µM): 54.15%

Cc1cc(NC(=O)NCCN2CCC(C)CC2)n(C)n1
Percent Effect (50 µM): -15.44%

CC1C(=O)NCCN1C(=O)c1cc(-c2ccco2)on1 (configuration not stated)
Percent Effect (50 µM): 0.5841%

CC(C)C(CN)N1CCN(C)CC1 (configuration not stated)
Percent Effect (50 µM): 18.88%

c1cc(-c2cnccn2)cc(-c2ccn(CCN3CCCCC3)n2)c1
Percent Effect (10 µM): -6.783%

Cc1ccc(C)c(NC(=O)CN2CCC(O)CC2)c1
Percent Effect (50 µM): -4.783%

CCNC(C)(C)C(=O)N(C)Cc1ccc(OC)c(F)c1
Percent Effect (50 µM): 94.51%

COCCOCC(=O)Nc1ccnn1-c1ccc(Cl)cc1
Percent Effect (10 µM): 0.922%

CN(C)C(=O)CNC(CC(F)(F)F)c1ccc(F)cc1 (configuration not stated)
Percent Effect (10 µM): 4.779%

COC[C@@H]1CCC[C@@]12CN(Cc1ccc(C)s1)CCO2.O=C(O)C(F)(F)F
Percent Effect (10 µM): 74.98%

NC1CCC(N2C(=O)CCC2=O)CC1 (configuration not stated)
Percent Effect (50 µM): 15.63%

c1cc(-c2cnccn2)cc(-c2ccn(CCN3CCCC3)n2)c1
Percent Effect (10 µM): 1.269%

Cn1cccc1C(=O)N1C[C@@H](OCc2ccncc2)[C@@H]2OCCC[C@@H]21.O=C(O)C(F)(F)F
Percent Effect (10 µM): 96.07%

OC(CNC1CCSCC1)c1cccc(OCc2ccccc2)c1 (configuration not stated)
Percent Effect (10 µM): 40.53%

CN1N=C(C(=O)NCCn2cccc2)CCC1=O
Percent Effect (50 µM): 4.885%

COc1ccc(F)c(F)c1C(=O)N1CCC(CN)C1 (configuration not stated)
Percent Effect (50 µM): -13.62%

C1CC(c2noc(C3CC3)n2)CN(CCOCC2CC2)C1 (configuration not stated)
Percent Effect (10 µM): 10.99%

CC(O)c1cccc(Nc2nc(NCCO)c3ccccc3n2)c1 (configuration not stated)
Percent Effect (10 µM): 12.45%

COc1ccc(C2CCCN2c2nnc(C)s2)c(OC)c1 (configuration not stated)
Percent Effect (10 µM): 0.194%

Cc1nnc(NC(=O)N(CCO)C2CC2)s1
Percent Effect (50 µM): -4.304%

Cc1cc(C)n(-c2cncc(NCCNC(=O)C3CCCC3)n2)n1
Percent Effect (10 µM): -17.81%

COc1ccccc1NC(=O)CC#N
Percent Effect (50 µM): 50.64%

Cc1ccc(F)c(S(=O)(=O)NC[C@@H]2CCNC[C@H]2O)c1
Percent Effect (50 µM): 0.2013%

COCCN(C)Cc1ccnc(N)c1
Percent Effect (50 µM): -7.11%

Cc1ccc(Cn2cc(Br)c(NS(C)(=O)=O)n2)cc1
Percent Effect (10 µM): 20%

CNC(=O)N1CCCCCC1c1ccncc1 (configuration not stated)
Percent Effect (50 µM): 14.5%

CC(C)COCCC(=O)Nc1c(-c2ccc(F)cc2)ncn1C
Percent Effect (10 µM): 2.891%

Nc1cc(-c2c[nH]nc2C2CCCCN2C(=O)C2CCCC2)ccn1 (configuration not stated)
Percent Effect (10 µM): -17.94%

CCN(Cc1ccncc1)c1cc(C2CCCNC2)nc(C)n1 (configuration not stated)
Percent Effect (10 µM): 14.41%

CCN1C(=O)C[C@H](CN)[C@H]1c1ccncc1
Percent Effect (50 µM): 4.591%

Cc1n[nH]c(SCCNC(=O)CC2C=CS(=O)(=O)C2)n1 (configuration not stated)
Percent Effect (50 µM): 9.381%

Cn1nc(CC#N)c2ccccc21
Percent Effect (50 µM): -11.92%

Cc1csc(CCNC(=O)CSCC#N)n1
Percent Effect (50 µM): -3.488%

COc1ccc(CCC(=O)NCCNC(C)=O)cc1
Percent Effect (50 µM): 21.36%

O=C(O)C(F)(F)F.O=C([C@@H]1CCO[C@@H]2CCN(Cc3ccc(F)cc3)C[C@H]21)N1CCCCO1
Percent Effect (10 µM): 73.44%

Cc1ncc(CNCCO)c2cc(C(=O)c3ccc(Br)cc3)oc12.Cl
Percent Effect (10 µM): 76.96%

CCC(=O)NC1CCCN(Cc2ccc(NC(C)=O)cc2)C1 (configuration not stated)
Percent Effect (10 µM): 8.052%

CCNC(=O)C1CCN(C(=O)Cc2cccc(O)c2)C1 (configuration not stated)
Percent Effect (50 µM): -5.389%

OCCNCCNCc1ccc(-c2cccc(Cl)c2)o1
Percent Effect (50 µM): 71.47%

NC1CN(S(=O)(=O)c2ccc3c(c2)OCCO3)C1
Percent Effect (50 µM): 61.03%

COCc1ccc(C(=O)N2CCC(Oc3ccccc3)(C(=O)O)CC2)o1
Percent Effect (10 µM): 0.5821%

CN(Cc1ccccc1)C1(CN)CCC1
Percent Effect (50 µM): -8.467%

NC1CCN(c2ccccc2F)CC1
Percent Effect (50 µM): -9.36%

CCOC(=O)c1sc(O)nc1C
Percent Effect (50 µM): -0.2183%

Cc1nn(C)c2c(=O)n(C(C)C)c(NCCc3ccccc3)nc12
Percent Effect (10 µM): 81.01%

CC(C)COC1CCN(S(=O)(=O)N2CCCC2)CC1
Percent Effect (50 µM): 99.18%

O=S(=O)(CCN1CCC(CO)CC1)c1ccccc1
Percent Effect (50 µM): -26.81%

CCCn1nc(C)cc1NC(=O)N1CCCC(C#N)C1 (configuration not stated)
Percent Effect (50 µM): -0.4936%

COc1ccc(OC)c(N2C(=O)CCC2=O)c1
Percent Effect (50 µM): -4.608%

CCn1c(SCC(N)=O)nnc1C(C)NC(=O)c1ccc(Cl)cc1 (configuration not stated)
Percent Effect (10 µM): 74.14%

CC(CCc1ccc(O)cc1)NCCN1CCOCC1 (configuration not stated)
Percent Effect (50 µM): -1.81%

Cc1cc(C(=O)NCc2c(C)nn(C)c2C)nc(N2CCOCC2)n1
Percent Effect (10 µM): 20.1%

Cc1ccc(CN(C)C(=O)CSc2nncn2C)o1
Percent Effect (50 µM): 6.979%

CCOCCSc1nnnn1CC1CCCO1 (configuration not stated)
Percent Effect (50 µM): 4.057%

CC(O)CNCc1ccc(OCc2ccc3c(c2)OCCO3)cc1.Cl (configuration not stated)
Percent Effect (10 µM): -0.2514%

COc1c(CNC2CCOc3c(Cl)cccc32)c(C)nn1C.Cl (configuration not stated)
Percent Effect (10 µM): -5.172%

COc1ccc(CNC(=O)CC2CCNC2)c(OC)c1 (configuration not stated)
Percent Effect (50 µM): -8.79%

Cc1nn(C)c2c(=O)n(Cc3ccccc3)nnc12
Percent Effect (10 µM): 61.89%

CN(C)c1nc(CN)cs1
Percent Effect (50 µM): -3.708%

Cc1ccc(C2COCCN2)o1 (configuration not stated)
Percent Effect (50 µM): 3.644%

CNC(=O)C1CCCN(C(=O)Cc2ccc(F)cc2)C1 (configuration not stated)
Percent Effect (50 µM): -18.03%

Cn1cc(CC(=O)Nc2ccc(I)cn2)cn1
Percent Effect (50 µM): -1.266%

Cc1cc(C)n(CC(=O)NCCc2ccc[nH]2)n1
Percent Effect (50 µM): -10.28%

CCN1C[C@H]2CCN(C(=O)NC)CC[C@H]2S1(=O)=O
Percent Effect (10 µM): 59.16%

NC(=O)C(NC(=O)C1CC=CC1)c1ccc(F)cc1 (configuration not stated)
Percent Effect (50 µM): -2.351%

C1CCC(COCCc2noc(C3CNC3)n2)C1
Percent Effect (50 µM): 57.88%

CN(C)c1cc(CNC(=O)c2nccnc2N)ccn1
Percent Effect (50 µM): 58.76%

CN(Cc1cc2cc(F)ccc2[nH]1)c1cc(C2CCCNC2)ncn1 (configuration not stated)
Percent Effect (10 µM): 38.81%

CCc1noc(CC)c1CNC(=O)Nc1cccc(C(=O)N(C)C)c1
Percent Effect (10 µM): -1.441%
